The whole screen tested about 350,000 compounds, of which about 31,000 (8.9%) were called active. Roughly 15% stayed inconclusive and do not appear here. The sample holds actives, similar compounds and a random draw of the others, so the mix is not that of the screen. Unmarked numbers belong to inactive results. The call rests on the fitted dose curve; in most records, active means well fitted inhibition curve with a large enough effect; inconclusive means small, poorly fitted or top-dose-only effect; inactive means no such curve, though single readings can be large or run the other way.
On the % scale 0 is the no-effect control and ±100 the full control effect; potency means the concentration at half of the fitted maximal effect.

Histone-lysine N-methyltransferase EHMT2 (Homo sapiens), sequence (Q96KQ7 913-1193 limits assumed): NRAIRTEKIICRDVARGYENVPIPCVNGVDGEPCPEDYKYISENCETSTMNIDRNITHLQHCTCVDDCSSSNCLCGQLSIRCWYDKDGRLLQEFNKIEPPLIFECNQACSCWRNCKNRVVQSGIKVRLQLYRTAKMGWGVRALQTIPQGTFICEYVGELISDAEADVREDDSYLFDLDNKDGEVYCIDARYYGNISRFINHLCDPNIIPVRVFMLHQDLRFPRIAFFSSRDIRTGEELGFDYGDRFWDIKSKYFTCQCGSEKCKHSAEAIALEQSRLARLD

This assay addresses Histone-lysine N-methyltransferase EHMT2 (Homo sapiens) (UniProt Q96KQ7). Kind of assay: qHTS Assay for Inhibitors of Histone Lysine Methyltransferase G9a. Further: nearly all actives have a fitted effect of over 75% in size. As to conditions: G9a H3K9 monomethylation, AlphaScreen, 2 h; series mostly up to 59 µM; activity, negative = inhibition: at the top concentration. Put shortly:
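AlphaScreen read-out: biotin-H3K9 peptide (500 nM) methylation by 20 nM enzyme with 20 uM SAM, 2 h at room temperature after 15 min compound preincubation; anti-monomethyl H3K9 antibody plus donor/acceptor beads, 10 min dark.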
A general note: qHTS replaces the single test concentration by a dilution series.
As to `Cc1nc2ccccc2c(=O)n1-c1ccc(F)c(NC(=O)c2cccs2)c1`, the activity, negative = inhibition was -27.2% [at 102 µM]. Regarding `CCCCC12CN3CC(C)(CN(C1)C3c1ccc(O)c(OC)c1)C2=O` (stereo not drawn), the “activity, negative = inhibition” value was -6.49%. For the compound `CCN(CCCNC(=O)Cn1ncc2c([nH]c3ccccc32)c1=O)c1cccc(C)c1`, the “activity, negative = inhibition” value is -28%. As for `Cc1ccc2cc(C#N)c(NCCNC(=S)NCCCN3CCOCC3)nc2c1`, the Potency is 39.8 µM (active). On to `COc1cc(/C=N/NC(=O)CNC(=O)c2ccncc2)ccc1OC(C)=O`, for which the “activity, negative = inhibition” value is 15.1% [at 102 µM]. As to `O=C(c1ccccn1)c1ncc(C(F)(F)F)cc1Cl`, the activity, negative = inhibition was 22.6% [at 102 µM]. Still for that read-out and setting: the result for `O=C(CC(c1cccs1)N1Cc2ccccc2C1=O)Nc1ccc(F)cc1F` (stereo not drawn) reads -1.76%; that for `O=C(CCS(=O)(=O)c1cc(Br)cc2c1N(C(=O)C1CC1)CC2)Nc1ccc(Br)cc1F`, -24.4%; that for `Cc1ccc(C)c(CN2C(=O)c3ccccc3S(=O)c3ccc(C(=O)N4CCOCC4)cc32)c1` (stereo not drawn), -38.9%. For the compound `CCS(=O)(=O)c1nc(S(=O)(=O)c2ccc(C)cc2)c(NCc2ccc(Cl)cc2)s1`, the “activity, negative = inhibition” value is -3.64%. Same read-out and setting: the value for `C/C(=N\NC(=O)c1cccnc1)c1ccc(-c2ccccc2)cc1` was 3.29% [at 102 µM]. Regarding `CCc1cc(C(c2ccccc2OC)N2CCOCC2)c(NC(=O)c2ccccc2)s1` (stereo not drawn), the “activity, negative = inhibition” value was 7.98% [at 0.501 µM]. As to `COc1ccc(-c2noc(-c3ccc(N4CCN(c5ccccc5)CC4)c([N+](=O)[O-])c3)n2)cc1OC`, the “activity, negative = inhibition” value is -34.5%. Take `O=C(c1cccs1)N(C(=O)c1cccs1)c1ccccn1`: the “activity, negative = inhibition” value is 2.68%. The same measure, in the same setting: the value for `O=C(COc1ccc(Cl)cc1)Nc1ccc2c(c1)OCO2` was 18.4% [at 102 µM]; that for `CN(CCc1ccccn1)C(=O)c1ccc(OC2CCN(CCc3ccccc3)CC2)cc1` was 21.6% [at 102 µM]. Still for that read-out and setting: the value for `COc1ccc(-c2[nH]c3c(c2-c2c(-n4cccc4)n(C)c(=O)n(C)c2=O)c(=O)n(C)c(=O)n3C)cc1` was 2.53%; that for `COC(=O)c1cccc(NC(=O)CSc2nc(C)cc(=O)[nH]2)c1` was -39.9%. On the same count and under the same terms, the value for `O=c1c2ccccc2ccc2ccc(P(=O)(O)O)cc12` was 2.62% [at 0.501 µM]; that for `CCC(=O)Nc1ccc(S(=O)(=O)Nc2c(NC)c3ccccc3oc2=O)cc1` was 2.23%. Regarding `CCn1c(=O)cc(OCC(=O)Nc2cc(Cl)c(OC)cc2OC)c2ccccc21`, the “activity, negative = inhibition” value is -14.6%.

On to `CCCCn1c(SCC(=O)N2CCOCC2)nc2c1c(=O)n(C)c(=O)n2C`, for which the “activity, negative = inhibition” value is -10.6%. In the case of `CNc1ccc(NC(C)=O)cc1[N+](=O)[O-]`, the “activity, negative = inhibition” value was -49.9% [at 102 µM].

Consider `CC1(C)Oc2ccc3ccc(=O)oc3c2/C(=C/NCCO)C1=O`, for which the Potency was 35.5 µM (active). As for `COc1cc(Br)cc2cc(S(=O)(=O)c3ccccc3)c(=O)oc12`, the “activity, negative = inhibition” value was -44.4%. In the case of `N#CCC(=O)NC(=O)NCC1CC1`, the Potency was 39.8 µM (active). Take `CCCCc1nc2ccccc2c(NC(=O)CN2CCN(C)CC2)c1CCC`: the Potency is 10 µM (active). `O=C1c2ccccc2C(=O)c2c1cccc2N1CCN(Cc2ccccc2)CC1`: the Potency is 10 µM (active). Regarding `NS(=O)(=O)c1ccc(NC(=S)NC(=O)c2cccnc2)cc1`, the Potency is 50.1 µM (active). For the compound `CCn1cc(C(=O)N2CCN(c3cc(C)ccc3C)CC2)c(=O)c2cc(S(=O)(=O)N(C)C3CCCCC3)ccc21`, the “activity, negative = inhibition” value is -33.5%. Same read-out and setting: the value for `CCOc1cc(NC(=S)NCc2ccco2)c(OCC)cc1NC(=O)c1ccco1` was 3.75% [at 102 µM]; that for `Cc1ccccc1N1CCN(C2CCCN(C(=O)c3cn4c(C)cccc4n3)C2)CC1` (stereo not drawn) was 9.34% [at 0.501 µM]. Regarding `CCOc1ccc(CCNC(=O)COC(=O)c2ccc(F)c(S(=O)(=O)N3CCOCC3)c2)cc1OCC`, the “activity, negative = inhibition” value is -4.3% [at 0.501 µM].

As for `CCn1c(C(C)NC(=O)c2ccc(C)cc2)n[nH]c1=S` (stereo not drawn), the Potency was 39.8 µM (active). For `C[C@H](OC(=O)n1ccnc1)[C@@H]1O[C@@]2(C)CCC[C@@H]1O2`, the activity, negative = inhibition is 9.09% [at 0.501 µM].

Take `S=c1[nH]nc(-c2ccccc2)n1/N=C/c1c[nH]c2ccccc12`: the Potency is 1.58 µM (active). As for `COc1ccccc1CN1CCN(C(c2ccccc2)c2ccccc2)CC1`, the Potency is 10 µM (active). Turning to `O=C(CNS(=O)(=O)c1ccc2c(c1)OCCCO2)N1CCN(c2ccc(F)cc2)CC1`, the “activity, negative = inhibition” value was 24.8% [at 12.7 µM].

As to `CCCCn1c(N)c(N(CCOC)C(=O)c2sc3ccccc3c2Cl)c(=O)[nH]c1=O`, the “activity, negative = inhibition” value is 0.384% [at 0.501 µM]. Same read-out and setting: the result for `CCOc1ccc(S(=O)(=O)N2CCC(C(=O)OCc3ccc(OC)cc3)CC2)cc1` reads 4.98% [at 102 µM]. With `COc1ccc(NC(=O)c2cc(-c3ccc(C)cc3)on2)cc1`, the “activity, negative = inhibition” value is -5.29% [at 0.501 µM]. Still for that read-out and setting: the result for `Cc1ccc(SCC(=O)Nc2ccc3oc(-c4ccccc4F)nc3c2)cc1` reads 6.8%; that for `C[C@H](NC(=O)c1ccccc1)C(=O)OCC(=O)c1c[nH]c2ccccc12`, -6.84%. The same measure, in the same setting: the value for `O=C(CCCl)Nc1ccc(S(=O)(=O)NCc2ccco2)cc1` was -13%.

For the compound `CCc1nc(C)cn1S(=O)(=O)c1cc([N+](=O)[O-])ccc1Cl`, the “activity, negative = inhibition” value is -42.6% [at 102 µM]. Still for that read-out and setting: the result for `O=C(CN1CCN(C/C=C/c2ccccc2)CC1)Nc1ccc(F)cc1F` reads -7.31% [at 102 µM]. Take `CC(=O)Nc1cc(C(=O)NCc2ccc(F)cc2Cl)ccc1Sc1ccc(Cl)cc1`: the “activity, negative = inhibition” value was -3.69%. With `CCOc1ccc(CNC(=O)c2ccc(CS(=O)c3ccccc3)o2)cc1` (stereo not drawn), the “activity, negative = inhibition” value was -27.7%.

The record behind these values is PubChem BioAssay AID504332 (National Center for Advancing Translational Sciences (NCATS), 2011).
